Experimental data taken from PubChem BioAssay AID1159580 (chemical genetic matrix, 2015).
The campaign covered roughly 5,500 compounds. About 2,000 (36%) were called active. About 18% were inconclusive and are not listed. No stated cut-off is given here; in the data, active means normalized growth mostly below about 0.91 (no sharp cut-off); inconclusive means no clear call, values can overlap the other calls; inactive means mostly above about 0.92. The list shows a part of the results.

Assay: chemical genetic growth profiling, strain panel (AID 1159580);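 further: tested at 20 µM; growth read once vehicle control cultures reached saturation at 30 °C; 1 = growth at the plate median or of vehicle wells; lower values mean less growth of the strain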
Settings: growth OD

Measured: normalized growth

Cc1c(N(C)C)c(=O)n(-c2ccccc2)n1C
inactive: S. cerevisiae deletion strains, locus YKL009W, strain mrt4, hits give low values 0.984 | S. cerevisiae deletion strains, locus YKL068W, hits give low values 0.991 | S. cerevisiae deletion strains, locus YKL085W, strain MDH1 (second series), hits give low values 0.985 | S. cerevisiae deletion strains, locus YKL085W, strain MDH1, hits give low values 0.985 | S. cerevisiae deletion strains, locus YKL160W, strain elf1, hits give low values 0.988 | S. cerevisiae deletion strains, locus YKL190W, strain CNB1, hits give low values 0.988 | S. cerevisiae deletion strains, locus YKR001C, strain vps1, hits give low values 1 | S. cerevisiae deletion strains, locus YKR026C, strain gcn3, hits give low values 0.992 | S. cerevisiae deletion strains, locus YKR091W, strain srl3, hits give low values 0.976 | S. cerevisiae deletion strains, locus YLL001W, strain dnm1, hits give low values 0.972 | S. cerevisiae deletion strains, locus YLL026W, hits give low values 0.973 | S. cerevisiae deletion strains, locus YLL041C, strain sdh2, hits give low values 0.992 | S. cerevisiae deletion strains, locus YLR027C, strain aat2, hits give low values 0.97 | S. cerevisiae deletion strains, locus YLR039C, strain RIC1, hits give low values 0.983 | S. cerevisiae deletion strains, locus YLR058C, strain SHM2, hits give low values 0.997 | S. cerevisiae deletion strains, locus YLR102C, strain apc9, hits give low values 0.992 | S. cerevisiae deletion strains, locus YLR113W, strain HOG1, hits give low values 1.03 | S. cerevisiae deletion strains, locus YLR221C, strain rsa3, hits give low values 1.06 | S. cerevisiae deletion strains, locus YLR258W, strain gsy2, hits give low values 0.985 | S. cerevisiae deletion strains, locus YLR262C, strain YPT6 (second series), hits give low values 0.971 | S. cerevisiae deletion strains, locus YLR262C, strain YPT6, hits give low values 0.972 | S. cerevisiae deletion strains, locus YLR268W, strain sec22, hits give low values 0.963 | S. cerevisiae deletion strains, locus YLR320W, strain mms22, hits give low values 0.994 | S. cerevisiae deletion strains, locus YLR330W, strain CHS5, hits give low values 0.989 | S. cerevisiae deletion strains, locus YLR342W, strain FKS1 (second series), hits give low values 1.05 | S. cerevisiae deletion strains, locus YLR342W, strain FKS1, hits give low values 0.961 | S. cerevisiae deletion strains, locus YLR357W, strain rsc2, hits give low values 0.935 | S. cerevisiae deletion strains, locus YLR370C, strain arc18, hits give low values 0.984 | S. cerevisiae deletion strains, locus YLR371W, strain rom2, hits give low values 0.991 | S. cerevisiae deletion strains, locus YLR384C, strain iki3, hits give low values 0.991 | S. cerevisiae deletion strains, locus YLR418C, strain cdc73, hits give low values 1.03 | S. cerevisiae deletion strains, locus YML016C, strain PPZ1, hits give low values 1 | S. cerevisiae deletion strains, locus YML032C, strain rad52, hits give low values 0.967 | S. cerevisiae deletion strains, locus YML120C, strain ndi1, hits give low values 0.993 | S. cerevisiae deletion strains, locus YML124C, strain tub3, hits give low values 0.997 | S. cerevisiae deletion strains, locus YMR058W, strain fet3, hits give low values 1.01 | S. cerevisiae deletion strains, locus YMR078C, strain ctf18, hits give low values 0.985 | S. cerevisiae deletion strains, locus YMR125W, strain sto1, hits give low values 0.989 | S. cerevisiae deletion strains, locus YMR129W, hits give low values 0.991 | S. cerevisiae deletion strains, locus YMR205C, strain PFK2, hits give low values 0.991 | S. cerevisiae deletion strains, locus YMR223W, strain ubp8, hits give low values 1.02 | S. cerevisiae deletion strains, locus YMR231W, strain pep5, hits give low values 0.978 | S. cerevisiae deletion strains, locus YMR263W, strain SAP30, hits give low values 0.989 | S. cerevisiae deletion strains, locus YMR307W, strain GAS1, hits give low values 1.08 | S. cerevisiae deletion strains, locus YNL067W, strain RPL9B, hits give low values 0.978 | S. cerevisiae deletion strains, locus YNL071W, strain lat1, hits give low values 1 | S. cerevisiae deletion strains, locus YNL128W, strain TEP1, hits give low values 0.983 | S. cerevisiae deletion strains, locus YNL153C, strain GIM3, hits give low values 0.985 | S. cerevisiae deletion strains, locus YNL183C, strain NPR1, hits give low values 0.988 | S. cerevisiae deletion strains, locus YNL209W, strain ssb2, hits give low values 1.01 | S. cerevisiae deletion strains, locus YNL233W, strain BNI4, hits give low values 0.986 | S. cerevisiae deletion strains, locus YNL248C, strain rpa49, hits give low values 1 | S. cerevisiae deletion strains, locus YNL250W, strain rad50, hits give low values 0.972 | S. cerevisiae deletion strains, locus YNL271C, strain bni1, hits give low values 0.966 | S. cerevisiae deletion strains, locus YNL298W, strain CLA4, hits give low values 1 | S. cerevisiae deletion strains, locus YNL307C, strain MCK1, hits give low values 0.996 | S. cerevisiae deletion strains, locus YNL322C, strain KRE1 (second series), hits give low values 0.975 | S. cerevisiae deletion strains, locus YNL322C, strain KRE1, hits give low values 0.991 | S. cerevisiae deletion strains, locus YNR049C, strain mso1, hits give low values 0.996 | S. cerevisiae deletion strains, locus YNR052C, strain pop2, hits give low values 0.993 | S. cerevisiae deletion strains, locus YOL006C, strain TOP1, hits give low values 0.978 | S. cerevisiae deletion strains, locus YOL012C, strain htz1 2 | S. cerevisiae deletion strains, locus YOL147C, strain pex11, hits give low values 0.985 | S. cerevisiae deletion strains, locus YOR001W, strain rrp6, hits give low values 0.971 | S. cerevisiae deletion strains, locus YOR061W, strain CKA2, hits give low values 0.995 | S. cerevisiae deletion strains, locus YOR069W, strain VPS5, hits give low values 1 | S. cerevisiae deletion strains, locus YOR070C, strain gyp1, hits give low values 0.999 | S. cerevisiae deletion strains, locus YOR080W, strain dia2, hits give low values 0.98 | S. cerevisiae deletion strains, locus YOR083W, strain WHI5, hits give low values 0.956 | S. cerevisiae deletion strains, locus YOR106W, strain vam3, hits give low values 0.988 | S. cerevisiae deletion strains, locus YOR136W, strain idh2, hits give low values 1 | S. cerevisiae deletion strains, locus YOR144C, strain elg1, hits give low values 0.992 | S. cerevisiae deletion strains, locus YOR184W, strain ser1, hits give low values 1.01 | S. cerevisiae deletion strains, locus YOR231W, strain MKK1, hits give low values 0.992 | S. cerevisiae deletion strains, locus YOR265W, strain rbl2, hits give low values 0.998 | S. cerevisiae deletion strains, locus YOR270C, strain vph1, hits give low values 1.04 | S. cerevisiae deletion strains, locus YOR290C, strain snf2, hits give low values 0.996 | S. cerevisiae deletion strains, locus YOR316C, strain cot1, hits give low values 0.998 | S. cerevisiae deletion strains, locus YPL051W, strain arl3, hits give low values 0.992 | S. cerevisiae deletion strains, locus YPL055C, strain LGE1, hits give low values 1 | S. cerevisiae deletion strains, locus YPL078C, strain atp4, hits give low values 0.98 | S. cerevisiae deletion strains, locus YPL106C, strain sse1, hits give low values 0.974 | S. cerevisiae deletion strains, locus YPL240C, strain hsp82, hits give low values 0.99 | S. cerevisiae deletion strains, locus YPL241C, strain CIN2, hits give low values 0.996 | S. cerevisiae deletion strains, locus YPL256C, strain CLN2, hits give low values 1.02 | S. cerevisiae deletion strains, locus YPR119W, strain clb2, hits give low values 0.994 | S. cerevisiae deletion strains, locus YPR141C, strain kar3, hits give low values 0.966 | S. cerevisiae deletion strains, locus YPR163C, strain tif3, hits give low values 0.976 | S. cerevisiae deletion strains, locus YPR167C, strain met16, hits give low values 0.989 | S. cerevisiae deletion strains, strain wtn01, hits give low values 0.997 | S. cerevisiae strains, strain wild type, hits give low values 0.995
